In PubChem BioAssay (NCATS):
Inconclusive results are not listed. Calls of active or inactive are those of the source. Unless noted, calls follow the shape of the dose curve; as a rule, active = well fitted curve in the direction sought with a large enough effect; inconclusive = small, poorly fitted or top-dose-only effect, or another doubt; inactive = no such curve, though single readings can be large; an effect the other way counts as inactive or inconclusive.

Columns and labels:
[1] = AP1 Signaling Pathway (AID 357; active = well fitted curve in either direction with a large enough effect, not every such curve was filed as active;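 also: ME-180 reporter cells stimulated with EGF at its EC50 level; % is scaled to controls: 0 for no effect and ±100 for the full control effect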); settings: ME-180 AP-1-bla reporter, EGF-induced, beta-lactamase ratio, 5 h; at 7.69 µM (top of the series) unless noted
Procedure, shortened: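 Beta-lactamase reporter under AP-1 response element, ME-180 background. Stimulus: EC50 EGF. Compound exposure 5 h, 37 °C. Detection: CCF4, 2.5 h RT, 460/530 nm. Values: AC50 from titration.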

[2] = molecular target: Cytochrome P450 1A2 (Homo sapiens) (UniProt P05177); assay: p450-cyp1a2 (AID 410; calls by dose curve;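 also: -100% = full effect of reference inhibitor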)
Procedure, shortened: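 Human CYP1A2 (20nM) demethylated Luciferin-ME at its Km (100uM) in 100mM KPO4. After 10 min compound preincubation, NADPH regeneration ran the reaction 60 min at room temperature. Luciferin was read by luminescence, normalized to 57 uM furafylline.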

[3] = NFAT Signaling Pathway (AID 444; active = well fitted curve in either direction with a large enough effect, not every such curve was filed as active;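 also: carbachol stimulus at about its EC50 of 1 µM final; % is scaled to controls: 0 for no effect and ±100 for the full control effect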); settings: Jurkat NFAT-bla M1, carbachol, beta-lactamase ratio, 5 h; at 7.69 µM (top of the series) unless noted
Procedure, shortened: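 Jurkat cells carrying an NFAT-driven β-lactamase reporter and co-transfected muscarinic M1 receptor were treated with compound plus carbachol (1 uM final, an EC50 level) for 5 h at 37 °C. CCF4 loading followed for 1 h at RT; 460/530 nm ratio gave %activity.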

[4] = Stat Signaling Pathway (AID 446; active = well fitted curve in either direction with a large enough effect, not every such curve was filed as active;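 also: ME-180 cervical cancer cells given 40 pM IL-6 alongside compound; SIE-controlled beta-lactamase reporter measured as 460/530 nm FRET emission ratio; % is scaled to controls: 0 for no effect and ±100 for the full control effect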); settings: ME-180 SIE beta-lactamase reporter, IL-6 stimulated, 5 h; at 7.69 µM (top of the series) unless noted
Procedure, shortened: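 Reporter line: ME-180 cervical carcinoma, SIE-beta-lactamase. Treatment: compound with 40 pM IL-6, 5 hrs, 37 C, in low-serum OPTI-MEM with 10 mM HEPES pH 7.3. Detection: 460/530 nm fluorescence.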

[5] = molecular target: Glucocorticoid receptor (Homo sapiens) (UniProt P04150); assay: GR-GFP Redistribution (AID 450;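 active = compounds whose dose series gives a full or clear partial fitted curve of increased nuclear translocation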; also: potency is read from the fitted curve at half-maximal effect); settings: U2OS GR-GFP nuclear translocation, laser cytometry, 2 h
[6] = molecular target: Glucocorticoid receptor (Homo sapiens) (UniProt P04150); assay: GR-EFC Redistribution (AID 451; calls by dose curve; also: potency is read from the fitted curve at half-maximal effect); settings: CHO-K1 GR-EFC translocation, beta-gal luminescence, 2 h
Procedure, shortened: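 CHO-K1 cells stably expressing nuclear-localized β-gal enzyme acceptor and GR fused C-terminally to the enzyme donor fragment; ligand-driven nuclear translocation restores β-gal by complementation. Compounds titrated up to 46 uM final, 2 h at 37 °C; luminescence read.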

[7] = molecular target: Mitogen-activated protein kinase 10 (Mus musculus) (UniProt Q61831); assay: JNK3 AlphaScreen Assay (AID 530; active = well fitted curve in either direction with a large enough effect, not every such curve was filed as active;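 also: kinase came from lysate of stimulated human HepG2 cells; signal reports phosphorylation of biotinylated GST-cJun 1-79 at Ser73 with 10 µM ATP; % is scaled to controls: 0 for no effect and ±100 for the full control effect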)
Procedure, shortened: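 JNK3 came from HepG2 lysates pre-activated with IL-1beta and TNF-alpha and phosphorylated biotinylated GST-cJun (1-79) at 10 uM ATP, pH 7.6, room temperature. Compounds were titrated. AlphaScreen signal used anti-phospho-cJun (Ser73) antibody.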

[8] = molecular target: 3',5'-cyclic-AMP phosphodiesterase 4B (Homo sapiens) (UniProt Q07343); assay: qHTS Assay for Inhibitors of PDE-IV (AID 607; active = well fitted activation curve with a large enough effect in the main read-out, with a control signal flat, not every such curve was filed as active; also: % of control where 0% means no effect)
Procedure, shortened: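 Cell-based read-out of cAMP via a modified cyclic nucleotide-gated channel and membrane potential dye (535/590 nm) in HEK293 cells expressing PDE4 endogenously. Compounds tested up to 22.9 uM final; 100 uM RO 20-1724 reference.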

[9] = molecular target: Guanine nucleotide-binding protein G(i) subunit alpha-1 (Homo sapiens) (UniProt P63096); assay: qHTS Assay for Inhibitors of RGS12 GoLoco Motif Activity (Green Fluorophore) (AID 879);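 also: 0% = labeled peptide with Gαi1 and full inhibition = labeled peptide alone without protein; negative values mean loss of peptide binding seen as reduced polarization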
Procedure, shortened: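 Fluorescence polarization assay: 50 nM Gαi1 with 10 nM FITC-labeled RGS12 GoLoco peptide in 10 mM Tris pH 7.5, 150 mM NaCl, 0.1 mM GDP, 0.05% NP40, 10 min at room temperature with compound.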

[10] = molecular target: Pyruvate kinase (Leishmania mexicana) (UniProt Q27686); assay: qHTS Validation Assay for Inhibitors of Leishmania Mexicana Pyruvate Kinase (AID 945);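 also: 0% = DMSO only neutral control wells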
Procedure, shortened: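 Substrate mix (0.5 mM PEP, 0.1 mM ADP, 7 mM MgCl2, 50 mM KCl, pH 7.2 imidazole) received compound by pin tool, then 0.2 nM LmPYK E451W. After 1 h at room temperature, PKLight was added and luminescence measured.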

[11] = molecular target: Pyruvate kinase PKM (Homo sapiens) (UniProt P14618); assay: qHTS Assay for Activators of Human Muscle Pyruvate Kinase (AID 954; active = well fitted curve in the direction sought with a large enough effect, not every such curve was filed as active;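 also: 0% = uninhibited enzyme and -100% = no enzyme or full thiadiazolimine inhibition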)
Procedure, shortened: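 Human PKM2 activity is measured as ATP generation, detected by luciferase-coupled luminescence. The enzyme (0.1 nM) acts on 0.5 mM PEP and 0.1 mM ADP for 1 h at ambient temperature; data are normalized to uninhibited and full-inhibition wells.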

[12] = molecular target: Alpha-galactosidase A (Homo sapiens) (UniProt P06280); assay: Counterscreen for Glucocerebrosidase Inhibitors: qHTS Assay for Human alpha-Galactosidase at pH 4.5 (AID 992); also: 0% is about no effect
Procedure, shortened: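 Quantitative HTS: compounds tested from 0.7 nM up to 77 uM against 2 nM enzyme with 80 uM 4-MU alpha-D-galactopyranoside. The 20 min room-temperature reaction is stopped with 1M NaOH/1M glycine, pH 10.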

[13] = molecular target: alpha-glucosidase (Oryza sativa, rice) (UniProt Q653V4); assay: Counterscreen for Glucocerebrosidase Inhibitors: qHTS Assay for Rice alpha-Glucosidase at pH 5.0 (AID 997);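 also: 0% = full activity with enzyme and -100% = basal without enzyme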
Procedure, shortened: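 Rice alpha-glucosidase (4 nM final) with 400 uM 4-methylumbelliferyl-alpha-D-glucopyranoside in citrate buffer pH 5.0, 20 min at room temperature, stopped at pH 10; fluorescence 365/440 nm, compounds 0.7 nM–77 uM, AC50 from Hill fits.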

[14] = molecular target: Cytochrome P450 2C19 (Homo sapiens) (UniProt P33261); assay: qHTS Assay for Inhibitors and Substrates of Cytochrome P450 2C19 (AID 899); also: % is scaled to controls: 0 for no effect and ±100 for the full control effect; nearly all actives have a fitted effect of over 60% in size
Procedure, shortened: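 Human CYP2C19 (5nM) with Luciferin-H EGE at 10uM (its KM) in 50mM KPO4 was preincubated with compound for 10 min at 37C. NADPH regeneration started a 60 min 37C reaction. Luciferin was read by luminescence, normalized to 57uM ketoconazole.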

[15] = qHTS Assay for Identification of Small Molecule Agonists for Thrombopoietin (TPO) Signaling Pathway (AID 917); also: % is scaled to controls: 0 for no effect and ±100 for the full control effect
Procedure, shortened: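 IL-3-dependent murine pro-B Ba/F3 cells, stably transfected with human TPO receptor and GpIIb-promoter luciferase, are incubated 24 hrs at 37 C with test compound and 26 pM TPO; luciferase signal is read after 10 min at room temperature.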

[16] = molecular target: Muscarinic acetylcholine receptor M1 (Rattus norvegicus) (UniProt P08482); assay: qHTS Assay for Antagonists of Acetylcholine Muscarinic M1 Receptor: Measurement of IP-One Response (AID 944); also: nearly all actives have a fitted effect of over 75% in size
Procedure, shortened: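 CHO cells expressing rat M1 receptor, recovered overnight, were pre-incubated 10 min with compound, then stimulated 30 min with carbachol at EC80 (200 nM) in LiCl-containing buffer, pH 7.4. IP1 accumulation was read by HTRF (620/665 nm).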

[17] = molecular target: Cytochrome P450 3A4 (Homo sapiens) (UniProt P08684); assay: qHTS Assay for Activators of Cytochrome P450 3A4 (AID 885); also: nearly all actives have a fitted effect of over 65% in size
Procedure, shortened: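 Signal was normalized against complete inhibition by 57 uM ketoconazole. The reaction used 20nM CYP3A4 with 25uM Luciferin-PPXE, 10-min compound preincubation and a 60-min NADPH-supported step at RT.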

[18] = molecular target: Muscarinic acetylcholine receptor M1 (Rattus norvegicus) (UniProt P08482); assay: qHTS Assay for Antagonists of Acetylcholine Muscarinic M1 Receptor: Kinetic Measurement of Intracellular Calcium Response (AID 943);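 also: Fluo-4 calcium signal as peak divided by basal fluorescence over 4 min; nearly all actives have a fitted effect of over 75% in size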
Procedure, shortened: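 CHO cells stably expressing rat M1 were loaded with no-wash Fluo-4 dye for 1 h at 37C, pre-incubated 10 min with compound, then challenged with EC80 carbachol (100 nM final); kinetic calcium read 4 min, peak/basal ratio.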

[19] = molecular target: Cytochrome P450 3A4 (Homo sapiens) (UniProt P08684); assay: qHTS Assay for Inhibitors and Substrates of Cytochrome P450 3A4 (AID 884); also: % is scaled to controls: 0 for no effect and ±100 for the full control effect; nearly all actives have a fitted effect of over 50% in size
Procedure, shortened: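 20 nM human CYP3A4 with 25 uM Luciferin-PPXE (at KM) in 200 mM KPO4, preincubated 10 min with compound; NADPH regeneration started a 60 min RT reaction. Luciferin detected by luminescence, normalized to 57 uM ketoconazole as full inhibition.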

[20] = qHTS Assay for Identification of Small Molecule Antagonists for NFkB Signaling Pathway (AID 895; active = well fitted inhibition curve with a large enough effect in the signal ratio, with a control signal flat, not every such curve was filed as active; the % refers to the signal ratio; also: % is scaled to controls: 0 for no effect and ±100 for the full control effect)
Procedure, shortened: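 NFkB-bla ME-180 cervical carcinoma cells with beta-lactamase reporter under NFkB response element; compounds added, then TNF alpha at 10 pM final (EC50), 5 h at 37 C. LiveBLAzer substrate 2 h, room temperature; emission 460/530 nm at 405 nm excitation.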

[21] = molecular target: Cytochrome P450 2C9 (Homo sapiens) (UniProt P11712); assay: qHTS Assay for Inhibitors and Substrates of Cytochrome P450 2C9 (AID 883); also: % is scaled to controls: 0 for no effect and ±100 for the full control effect; nearly all actives have a fitted effect of over 60% in size
Procedure, shortened: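 Human CYP2C9 (10nM) hydroxylated Luciferin-H (100uM, at its KM) to luciferin in 25mM KPO4. Compound was preincubated 10 min at 37C, then NADPH regeneration started a 60 min reaction at 37C. Luminescence was read after detection reagent, normalized to 57uM sulphaphenazole.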

[22] = molecular target: Cytochrome P450 2D6 (Homo sapiens) (UniProt P10635); assay: qHTS Assay for Inhibitors and Substrates of Cytochrome P450 2D6 (AID 891);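 also: luciferin methyl ether substrate demethylated by CYP2D6 with NADPH regeneration; % is scaled to controls: 0 for no effect and ±100 for the full control effect; nearly all actives have a fitted effect of over 60% in size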
Procedure, shortened: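 Human CYP2D6 (5 nM) with 30 uM Luciferin-ME EGE (at Km) in 100 mM KPO4, compound preincubated 10 min, then NADPH regeneration system for 60 min at room temperature. Luciferin read by luminescence; normalized to 1.43 uM quinidine.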

Pyruvate kinase (Leishmania mexicana), sequence (Q27686 2-499 E452W): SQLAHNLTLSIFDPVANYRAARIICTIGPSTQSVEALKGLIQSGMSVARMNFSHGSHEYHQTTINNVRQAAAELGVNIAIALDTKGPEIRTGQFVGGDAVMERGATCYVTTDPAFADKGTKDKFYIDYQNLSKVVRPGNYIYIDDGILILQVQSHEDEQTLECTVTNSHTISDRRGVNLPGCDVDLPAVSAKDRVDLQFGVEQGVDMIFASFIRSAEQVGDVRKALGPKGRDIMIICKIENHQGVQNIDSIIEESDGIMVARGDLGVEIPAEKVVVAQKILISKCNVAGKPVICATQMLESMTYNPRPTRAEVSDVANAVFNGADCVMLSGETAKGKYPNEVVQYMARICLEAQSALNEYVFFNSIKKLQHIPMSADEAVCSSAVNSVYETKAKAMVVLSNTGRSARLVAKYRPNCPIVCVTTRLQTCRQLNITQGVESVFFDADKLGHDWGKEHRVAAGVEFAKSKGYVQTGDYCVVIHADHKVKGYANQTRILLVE
Guanine nucleotide-binding protein G(i) subunit alpha-1 (Homo sapiens), sequence (P63096 whole entry, looked up): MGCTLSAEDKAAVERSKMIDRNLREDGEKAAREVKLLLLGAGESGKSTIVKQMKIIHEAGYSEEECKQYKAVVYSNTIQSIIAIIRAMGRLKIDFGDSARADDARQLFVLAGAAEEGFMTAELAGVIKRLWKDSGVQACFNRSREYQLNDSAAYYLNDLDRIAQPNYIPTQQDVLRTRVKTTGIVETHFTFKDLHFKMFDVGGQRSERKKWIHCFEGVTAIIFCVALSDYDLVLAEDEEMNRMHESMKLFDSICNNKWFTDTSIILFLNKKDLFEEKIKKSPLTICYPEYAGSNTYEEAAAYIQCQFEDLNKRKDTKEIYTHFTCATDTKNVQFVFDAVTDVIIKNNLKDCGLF
Alpha-galactosidase A (Homo sapiens), sequence (P06280 whole entry, looked up): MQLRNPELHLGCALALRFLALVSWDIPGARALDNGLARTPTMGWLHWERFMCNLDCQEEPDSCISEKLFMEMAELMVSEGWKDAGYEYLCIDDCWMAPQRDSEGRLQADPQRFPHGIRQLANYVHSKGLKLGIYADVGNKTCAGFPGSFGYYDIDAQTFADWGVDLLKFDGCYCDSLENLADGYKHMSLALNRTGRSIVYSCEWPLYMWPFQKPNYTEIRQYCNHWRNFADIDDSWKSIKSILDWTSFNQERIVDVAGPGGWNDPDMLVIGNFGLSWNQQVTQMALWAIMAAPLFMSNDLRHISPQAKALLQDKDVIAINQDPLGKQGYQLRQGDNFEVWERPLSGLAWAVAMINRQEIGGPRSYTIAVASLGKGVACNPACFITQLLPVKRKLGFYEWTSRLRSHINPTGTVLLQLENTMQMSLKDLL
Cytochrome P450 1A2 (Homo sapiens), sequence (P05177 whole entry, looked up): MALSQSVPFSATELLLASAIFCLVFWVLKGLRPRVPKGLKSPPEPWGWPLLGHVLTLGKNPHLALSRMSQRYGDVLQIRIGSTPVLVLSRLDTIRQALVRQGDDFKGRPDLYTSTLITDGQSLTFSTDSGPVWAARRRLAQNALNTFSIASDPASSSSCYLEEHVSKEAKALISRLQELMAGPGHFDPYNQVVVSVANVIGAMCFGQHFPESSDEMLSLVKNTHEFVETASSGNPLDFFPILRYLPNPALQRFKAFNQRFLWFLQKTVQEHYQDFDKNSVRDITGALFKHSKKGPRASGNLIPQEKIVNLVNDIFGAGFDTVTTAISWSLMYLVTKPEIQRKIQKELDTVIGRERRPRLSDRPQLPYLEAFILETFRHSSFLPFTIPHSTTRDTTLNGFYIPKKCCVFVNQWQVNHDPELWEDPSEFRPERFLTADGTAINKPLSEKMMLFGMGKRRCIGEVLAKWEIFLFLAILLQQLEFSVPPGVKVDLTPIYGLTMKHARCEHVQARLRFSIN
Pyruvate kinase PKM (Homo sapiens), sequence (P14618 whole entry, looked up): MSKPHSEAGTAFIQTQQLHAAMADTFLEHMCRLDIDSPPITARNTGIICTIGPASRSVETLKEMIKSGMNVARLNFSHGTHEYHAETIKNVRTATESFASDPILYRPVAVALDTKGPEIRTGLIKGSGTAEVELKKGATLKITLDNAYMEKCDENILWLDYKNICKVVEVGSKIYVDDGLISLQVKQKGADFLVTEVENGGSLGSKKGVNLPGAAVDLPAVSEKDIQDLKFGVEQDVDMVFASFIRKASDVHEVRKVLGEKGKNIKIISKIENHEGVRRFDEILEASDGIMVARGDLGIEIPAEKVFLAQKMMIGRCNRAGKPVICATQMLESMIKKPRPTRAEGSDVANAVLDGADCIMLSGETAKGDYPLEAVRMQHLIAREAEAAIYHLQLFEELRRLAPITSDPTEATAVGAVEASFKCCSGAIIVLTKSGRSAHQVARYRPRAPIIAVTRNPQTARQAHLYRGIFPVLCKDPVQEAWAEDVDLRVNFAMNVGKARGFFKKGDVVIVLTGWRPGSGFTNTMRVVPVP
Glucocorticoid receptor (Homo sapiens), sequence (P04150 whole entry, looked up, the tested form may be a part): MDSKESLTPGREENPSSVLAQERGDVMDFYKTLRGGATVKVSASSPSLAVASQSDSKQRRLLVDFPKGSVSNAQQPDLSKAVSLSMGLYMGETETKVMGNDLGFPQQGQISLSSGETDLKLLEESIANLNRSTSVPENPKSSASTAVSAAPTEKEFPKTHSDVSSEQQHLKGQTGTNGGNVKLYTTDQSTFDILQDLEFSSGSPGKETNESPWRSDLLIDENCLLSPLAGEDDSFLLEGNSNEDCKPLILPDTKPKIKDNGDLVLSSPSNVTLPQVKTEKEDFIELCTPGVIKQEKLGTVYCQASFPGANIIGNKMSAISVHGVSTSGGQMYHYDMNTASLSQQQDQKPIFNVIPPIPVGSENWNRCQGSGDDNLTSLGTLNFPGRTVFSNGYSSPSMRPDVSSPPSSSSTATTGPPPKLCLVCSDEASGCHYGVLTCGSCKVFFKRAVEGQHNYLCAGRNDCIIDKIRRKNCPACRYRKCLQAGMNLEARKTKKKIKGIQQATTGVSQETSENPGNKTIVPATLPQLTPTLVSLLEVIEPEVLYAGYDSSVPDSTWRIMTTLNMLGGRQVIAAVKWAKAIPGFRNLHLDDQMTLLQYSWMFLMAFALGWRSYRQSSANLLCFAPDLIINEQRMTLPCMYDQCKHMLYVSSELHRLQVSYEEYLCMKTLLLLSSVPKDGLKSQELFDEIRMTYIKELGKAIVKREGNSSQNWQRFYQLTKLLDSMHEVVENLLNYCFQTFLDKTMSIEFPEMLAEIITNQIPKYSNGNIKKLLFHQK
Muscarinic acetylcholine receptor M1 (Rattus norvegicus), sequence (P08482 whole entry, looked up): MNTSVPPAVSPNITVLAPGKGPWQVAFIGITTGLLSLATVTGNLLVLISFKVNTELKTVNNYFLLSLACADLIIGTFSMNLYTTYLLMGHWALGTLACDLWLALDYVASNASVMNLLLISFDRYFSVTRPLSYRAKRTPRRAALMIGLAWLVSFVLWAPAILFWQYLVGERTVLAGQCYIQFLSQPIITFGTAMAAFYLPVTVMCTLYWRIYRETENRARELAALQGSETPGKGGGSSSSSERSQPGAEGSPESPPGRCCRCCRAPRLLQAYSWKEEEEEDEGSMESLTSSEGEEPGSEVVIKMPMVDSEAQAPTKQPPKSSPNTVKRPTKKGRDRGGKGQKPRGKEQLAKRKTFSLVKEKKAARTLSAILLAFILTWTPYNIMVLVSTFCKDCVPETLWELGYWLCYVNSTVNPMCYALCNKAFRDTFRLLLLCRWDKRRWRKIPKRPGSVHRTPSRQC
3',5'-cyclic-AMP phosphodiesterase 4B (Homo sapiens), sequence (Q07343 whole entry, looked up): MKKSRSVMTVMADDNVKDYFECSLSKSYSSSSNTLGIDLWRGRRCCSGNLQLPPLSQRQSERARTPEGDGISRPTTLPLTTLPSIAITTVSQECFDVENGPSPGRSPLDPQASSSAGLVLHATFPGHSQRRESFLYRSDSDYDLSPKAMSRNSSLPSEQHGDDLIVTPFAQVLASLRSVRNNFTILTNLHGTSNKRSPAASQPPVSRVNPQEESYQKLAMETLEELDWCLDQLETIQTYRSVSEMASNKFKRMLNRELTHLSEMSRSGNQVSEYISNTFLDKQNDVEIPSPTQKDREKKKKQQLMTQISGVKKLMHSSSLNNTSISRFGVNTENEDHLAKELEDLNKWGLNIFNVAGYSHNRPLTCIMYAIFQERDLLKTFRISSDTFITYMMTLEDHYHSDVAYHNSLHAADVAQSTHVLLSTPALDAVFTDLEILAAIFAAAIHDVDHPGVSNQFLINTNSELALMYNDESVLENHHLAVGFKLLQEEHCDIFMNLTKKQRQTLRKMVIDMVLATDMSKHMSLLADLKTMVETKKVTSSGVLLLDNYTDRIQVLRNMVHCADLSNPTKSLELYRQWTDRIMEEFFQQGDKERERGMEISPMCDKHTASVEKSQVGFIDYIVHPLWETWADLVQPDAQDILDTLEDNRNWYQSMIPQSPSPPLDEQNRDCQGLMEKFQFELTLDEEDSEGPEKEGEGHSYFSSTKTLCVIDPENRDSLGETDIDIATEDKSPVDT
Cytochrome P450 2C19 (Homo sapiens), sequence (P33261 whole entry, looked up): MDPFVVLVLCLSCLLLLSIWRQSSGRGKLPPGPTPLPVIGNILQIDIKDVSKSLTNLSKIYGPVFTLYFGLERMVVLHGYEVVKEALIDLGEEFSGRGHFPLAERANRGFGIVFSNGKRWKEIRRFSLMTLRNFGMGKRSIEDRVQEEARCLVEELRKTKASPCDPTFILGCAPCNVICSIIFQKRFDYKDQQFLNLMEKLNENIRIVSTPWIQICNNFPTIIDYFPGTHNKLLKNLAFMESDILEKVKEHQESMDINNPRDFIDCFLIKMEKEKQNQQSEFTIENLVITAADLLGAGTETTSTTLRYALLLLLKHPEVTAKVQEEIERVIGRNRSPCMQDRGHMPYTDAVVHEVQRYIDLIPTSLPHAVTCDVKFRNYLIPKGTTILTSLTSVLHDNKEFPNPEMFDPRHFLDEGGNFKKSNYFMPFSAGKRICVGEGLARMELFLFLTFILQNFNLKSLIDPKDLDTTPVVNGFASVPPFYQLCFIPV

CNc1ncnc2c1ncn2[C@@H]1O[C@@H](CO)[C@H](O)[C@@H]1O
inactive: activity change, negative = inhibition [1] -19.9% [at 38 µM] | Potency [2] | activity change, negative = inhibition [3] 0.83% [at 38 µM] | activity, negative = inhibition [4] -6.86% [at 38 µM] | Potency [5] > 46 µM | Potency [6] > 46 µM | Potency [7] | Potency [8] | outcome [9] | outcome [10] | outcome [11] | outcome [12] | Potency [13]

O=C(O)CCC(=O)N1CCC[C@H]1C(=O)O
inactive: activity change, negative = inhibition [1] 14% [at 38 µM] | Potency [2] | activity change, negative = inhibition [3] 7.11% [at 38 µM] | activity, negative = inhibition [4] -28.5% [at 38 µM] | Potency [5] > 46 µM | Potency [6] > 46 µM | Potency [7] | Potency [8] | outcome [9] | Potency [14] | outcome [15] | Potency [16] | outcome [10] | outcome [11] | outcome [12] | Potency [13]

Nc1ccc(CCNc2ncnc3c2ncn3[C@@H]2O[C@@H](CO)[C@H](O)[C@@H]2O)cc1
inactive: activity change, negative = inhibition [1] -2.21% [at 38 µM] | Potency [2] | activity change, negative = inhibition [3] 3.61% [at 38 µM] | activity, negative = inhibition [4] 17.4% [at 38 µM] | Potency [5] > 46 µM | Potency [6] > 46 µM | Potency [7] | Potency [8] | outcome [9] | Potency [17] | outcome [15] | Potency [18] | outcome [11] | outcome [12] | Potency [13]

O=[N+]([O-])c1ccc(CSc2ncnc3c2ncn3[C@@H]2O[C@@H](CO)[C@@H](O)[C@H]2O)cc1
inactive: activity change, negative = inhibition [1] -12.2% [at 38 µM] | Potency [2] | activity change, negative = inhibition [3] 11% [at 38 µM] | activity, negative = inhibition [4] 29.7% [at 38 µM] | Potency [5] > 46 µM | Potency [6] > 46 µM | Potency [7] | Potency [8] | outcome [9] | Potency [19] | Potency [20] | outcome [15] | Potency [16] | outcome [10] | outcome [11] | outcome [12] | Potency [13]

Nc1ncnc2nc[nH]c12.Nc1ncnc2nc[nH]c12.[Cl][Pt]([Cl])([Cl])[Cl]
inactive: activity change, negative = inhibition [1] -1.02% | activity change, negative = inhibition [2] 13.2% [at 2.29 µM] | activity change, negative = inhibition [3] 4.22% | activity, negative = inhibition [4] -3.14% | Potency [5] > 46 µM | Potency [6] > 9.22 µM | Potency [7] | Potency [8] | Potency [21] | Potency [22] | Potency [14]
